From PubChem BioAssay (NCATS)
Inconclusive results are not listed. The source made the active and inactive calls. Unless noted, calls come from the whole dose curve; as a rule, active = well fitted curve in the direction sought with a large enough effect; inconclusive = small, poorly fitted or top-dose-only effect, or another doubt; inactive = no such curve, though single readings can be large; an effect the other way counts as inactive or inconclusive.

Columns and labels:
[1] = Validation of Assay for Modulators of Lamin A Splicing (AID 1459; active = well fitted curve in the direction sought with a large enough effect in the signal ratio; the % refers to the signal ratio;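 note: cells exposed to compound for two days before reading; 0% is about no effect; ratio rise marks activators and ratio drop marks inhibitors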)
Summary of the method: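 Splicing correction is reported by an EGFP-containing lamin A minigene in stably transfected S3 HeLa cells, while DsRed2 controls for viability and nonspecific signal. Cells are exposed to compounds for 48 hrs before the GFP over RFP ratio is taken.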

[2] = target: Endonuclease 4 (Escherichia coli (strain K12)) (UniProt P0A6C1); test: Counterscreen for APE1 Inhibitors: qHTS Validation Assay for Inhibitors of Endonuclease IV (AID 1708); note: % is set by controls: 0 for no effect and ±100 for the full control effect
Summary of the method: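 Concentration-response counterscreen run identically to the APE1 assay: 15 min room-temperature preincubation of 2 nM enzyme with compound, reaction started with 50 nM quenched abasic DNA, progress taken from kinetic fluorescence.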

[3] = target: ATP-dependent DNA helicase Q1 (Homo sapiens) (UniProt P46063); test: qHTS Validation Assay for Inhibitors of RecQ-Like Dna Helicase 1 (RECQ1) (AID 2353);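 note: plate controls were DMSO vehicle for no effect and enzyme-free control for full effect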
Summary of the method: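 50 nM RECQ1T1 preincubated 15 min with compound in Tris pH 8.0 buffer with MgCl2, DTT, Tween-20 and 2.5 ug/ml poly(dI-dC); started with 200 nM TAMRA/BHQ-2 forked duplex and 2 mM ATP. Unwinding read as fluorescence (525/598 nm), two reads 2 h apart.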

[4] = Cytometric Cell-Based qHTS for Inhibitors of the mTORC1 Signaling Pathway in MEF (Tsc2-/-, p53-/-) Cells (AID 2660);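 note: percent of cells above a phospho-rpS6 to PI ratio cutoff in each well; plate controls were DMSO for no effect and rapamycin for full effect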
Summary of the method: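 Tsc2-/-, p53-/- MEFs (empty vector) exposed to compound 24 h at 37 C, fixed, stained with Alexa-488 anti-phospho-rpS6 Ser235/236 and propidium iodide. Acumen laser scanning; phospho-S6/PI ratio thresholded against 7.5 nM rapamycin, reported as % positive cells.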

[5] = High Content Imaging Cell-Based qHTS for Inhibitors of the mTORC1 Signaling Pathway in MEF (Tsc2-/-, p53-/-) Cells (AID 2666); conditions: at 38.3 µM (top of the series);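 note: percent of cells scored positive for phospho-rpS6 Ser235/236 immunostaining by imaging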
Summary of the method: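 Read-out: % positive cells per well, with thresholds from highest- and lowest-signal wells, based on phospho-rpS6 (Ser235/236) intensity normalized to Hoechst nuclear stain. Cells: Tsc2-/-, p53-/- MEFs carrying empty vector; compound 24 hrs, 37 degree Celsius.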

[6] = High Content Imaging Cell-Based qHTS for Inhibitors of the mTORC1 Signaling Pathway in MEF Cells (AID 2667);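 note: Tsc2-/- p53-/- MEFs stably re-expressing wild-type Tsc2 exposed 24 h; plate controls were DMSO wells for no effect and rapamycin control wells for full effect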
Summary of the method: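 MEF (Tsc2-/-, p53-/-, WT Tsc2 re-expressed); cpd 24 h, 37 °C; PFA fix; Alexa-488 anti-p-rpS6 Ser235/236, PI, Hoechst; IN Cell imaging; Hoechst/Alexa-488 intensity ratio; % active cells, thresholds set from rapamycin and DMSO wells.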

[7] = Validation screen for small molecules that induce DNA re-replication in MCF 10A normal breast cells (AID 463097); note: 0% is about no effect; nearly all actives have a fitted effect of over 60% in size
Summary of the method: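 DNA re-replication was detected as a rise in nuclei with elevated Hoechst fluorescence after a 48 hr compound exposure of MCF 10A cells at 37 C.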

[8] = target: Ubiquitin carboxyl-terminal hydrolase 2 (Homo sapiens) (UniProt O75604); test: qHTS Validation Assay for Inhibitors of Ubiquitin-specific Protease USP2a Using CHOP2 as the Reporter (AID 463106);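 note: plate controls were DMSO for no effect and full inhibition by NEM for full effect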
Summary of the method: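 USP2 core (10nM final) was preincubated with compound for 30min at RT in 20mM Tris-HCl pH 8.0, 2mM CaCl2, 2mM beta-mercaptoethanol, 0.05% CHAPS. Ub-CHOP2 and reporter substrate (25nM each) were added, and fluorescence (Ex 485/Em 531nm) was read after 60min.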

[9] = target: Tumor susceptibility gene 101 protein (Homo sapiens) (UniProt Q99816); test: qHTS Validation Assay for Iinhibitors of HIV-1 Budding by Blocking the Interaction of PTAP/TSG101 (AID 485342; calls by dose curve; note: 0% is about no effect)
Summary of the method: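 Fluorescence anisotropy measured PTAP-Tsg101 interaction. Final concentrations were 10 uM protein domain and 50 nM labeled peptide, equilibrated 20 min at room temperature.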

[10] = target: Beta-2 adrenergic receptor (Homo sapiens) (UniProt P07550); test: qHTS validation assay of beta-arrestin-biased ligands of beta2-adrenergic receptor (AID 485366); note: 0% is about no effect
Summary of the method: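 Tango cells expressing recombinant beta2-AR and beta-arrestin with tTA-driven luciferase, in DMEM with 1% FBS. Compounds were titrated up to 46 microM for 18 hr at 37 degrees C. Luminescence was read 15 min after substrate; curves were fitted and class-assigned.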

[11] = target: Thioredoxin reductase 1, cytoplasmic (Rattus norvegicus) (UniProt O89049); test: qHTS Assay for Substrates of Mammalian Selenoprotein Thioredoxin Reductase 1 (TrxR1) (AID 488772);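 note: NADPH fluorescence in the first read after selenite addition and not the 8 min delta; 0% is about no effect; a drop in NADPH fluorescence below the no-compound background marks a TrxR1 substrate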
Summary of the method: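 Quantitative HTS in Tris-HCl buffer at pH 7.5 with EDTA and Tween-20, using rat TrxR1, 400 uM NADPH and 400 uM selenite (final). A fall in initial NADPH fluorescence relative to background marked substrate behaviour.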

[12] = target: Flap endonuclease 1 (Homo sapiens) (UniProt P39748); test: qHTS Validation Assay for the Inhibitors of Human Flap endonuclease 1 (FEN1) (AID 488816); note: % is set by controls: 0 for no effect and ±100 for the full control effect
Summary of the method: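 FEN1, dispensed as a 10 nM reagent, was preincubated with pin-transferred compounds for 15 min at room temperature before substrate was added (50 nM final). Plates were read at 0 and 15 min, and a four-parameter Hill equation was fitted to the concentration-response data.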

[13] = target: M-phase phosphoprotein 8 (Homo sapiens) (UniProt Q99549); test: qHTS Validation Assay for Inhibitors for MPP8 Chromodomain Interactions with Methylated Histone Tails (AID 488949);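 note: AlphaScreen signal from MPP8 chromodomain bound to biotinylated H3K9me3 peptide; top concentration of the series differs between compounds; % is set by controls: 0 for no effect and ±100 for the full control effect; nearly all actives have a fitted effect of over 55% in size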
Summary of the method: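 Disruption of the preformed MPP8–trimethyl-H3K9 peptide complex (both 50 nM, 30 min, RT) is measured after 30 min compound exposure, using AlphaScreen proximity beads; aurintricarboxylic acid titration serves as plate control.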

[14] = target: Methanococcus maripaludis chaperonin (MmCpn) (UniProt Q6LX38); test: High-Throughput Screening for Modulators of Cytosolic Chaperonin Activity: MmCpn Primary Screen (AID 488978);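 note: 50 nM MmCpn enzyme hydrolysing 30 µM ATP at 37 °C; 0% is about no effect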
Summary of the method: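 Measures ATPase turnover of the M. maripaludis chaperonin (50 nM final) against 30 uM ATP over 10 min at 37C, with compound added 5 min beforehand at room temperature. ADP is quantified by HTRF immunodetection.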

[15] = target: Transient receptor potential cation channel subfamily V member 1 (Homo sapiens) (UniProt Q8NER1); test: HTS Assay for Compounds that Act as Enhancers of the Vanilloid Receptor 1 (AID 488979); note: 0% is about no effect
Summary of the method: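 TRPV1-expressing cells loaded with Fluo-8 calcium dye; compounds added and calcium influx read kinetically for 3 min (agonist phase), then capsaicin at EC20 added and read 2 min more for enhancement. Fluorescence ex 480/em 520 nm.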

[16] = target: Thyrotropin receptor (Homo sapiens) (UniProt P16473); test: qHTS Assay for Antagonists of the Thyroid Stimulating Hormone Receptor (AID 488980); note: 0% is about no effect
Summary of the method: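 Cells expressing human TSHR (HEK293) are dispensed in HBSS/HEPES containing 70 uM RO 20-1724, compound is added, then TSH at EC80 (4 nM final). Antibody in lysis buffer follows, 30 minutes at room temperature before HTRF detection.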

[17] = Validation screen for small molecules that induce genotoxicity in human embryonic kidney (HEK293T) cells expressing luciferase-tagged ELG1 (AID 493106); note: 0% is about no effect
Summary of the method: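 Luminescence from an ELG1-luciferase fusion serves as the read-out, rising when genetic stress elevates ELG1 protein. HEK293T reporter cells (2,000 per well) received 23 nL compound, incubated 16 hr at 37 °C, then ONE-Glo for 30 min at room temperature.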

[18] = target: ATPase family AAA domain-containing protein 5 (Homo sapiens) (UniProt Q96QE3); test: Validation screen for small molecules that inhibit ELG1-dependent DNA repair in human embryonic kidney (HEK293T) cells expressing luciferase-tagged ELG1 (AID 493107);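 note: cells co-treated with the DNA-damaging agent 5-fluorouridine alongside compound; % is set by controls: 0 for no effect and ±100 for the full control effect; inhibitors lower the ELG1-luciferase luminescence signal; nearly all actives have a fitted effect of over 70% in size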
Summary of the method: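 Luminescence from ONE-Glo, developed 30 min at room temperature, served as read-out of ELG1-luciferase levels. Beforehand, reporter HEK293T cells received 5-fluorouridine plus test compound for 16 hr at 37 °C.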

[19] = target: Thyrotropin-releasing hormone receptor (Homo sapiens) (UniProt P34981); test: qHTS for Small Molecule Agonists and Allosteric Enhancers of Human TRH Receptor: Validation Screen for Agonists (AID 493127;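 active = calcium activation more than 3 SD above the typical response in the agonist read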;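 note: intracellular calcium rise by fluo-8 fluorescence before TRH EC20 addition; 0% is about no effect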); conditions: TRH receptor agonist cell assay; at 2 µM; stronger effect = higher value
Summary of the method: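 Cells 2000/well, 10% FCS, 18 h 33.5C/5% CO2 → fluo-8 Ca dye, RT 30 min–1.5 h → FDSS baseline 10 × 1 s → compound added → 230 cycles (1 s/cycle) agonist mode. TRH controls.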

[20] = Nrf2 qHTS screen for inhibitors: Validation (AID 493153; active = well fitted inhibition curve with a large enough effect in the main read-out, with a control signal flat, not every such curve was filed as active); conditions: viability change: measured here: cytotoxicity max response
Summary of the method: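 Luminescence from an ARE-firefly luciferase reporter in A549 cells gives Nrf2 inhibition; an earlier CellTiter-Fluor fluorescent read flags cytotoxicity. Cells in 5% FBS OPTI-MEM received compound dilution series for 18-24 h at 37°C.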

[21] = qHTS for Inhibitors of Cell Surface uPA Generation: Validation Assay (AID 493164); note: 0% is about no effect
Summary of the method: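 RAW 264.7 cells (4000/well) were plated overnight, then exposed for 18 h at 37 C, 5% CO2 to compounds in a 7-point 1:5 titration (2.45 nM–38.3 uM final). Intracellular ATP was read by ATP-Lite luminescence.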

[22] = target: Galactokinase (Homo sapiens) (UniProt P51570); test: qHTS Validation Assay for Inhibitors of Human Galactokinase (GALK) (AID 493189); note: 0% is about no effect
Summary of the method: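 Compounds were pin-transferred into ATP buffer, then GALK-galactose mix was added (final 5 nM enzyme, 100 uM galactose, 35 uM ATP). After 1 h at room temperature, remaining ATP was measured luminescently.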

[23] = Validation screen for small molecules that induce DNA re-replication in SW480 colon adenocarcinoma cells (AID 504364); note: 0% is about no effect
Summary of the method: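 250 cells/well; compound pinned in; 48 hr, 37 C, 5% CO2; Hoechst added, 40 min; nuclear fluorescence imaged, 405 ex / 500-530 em; re-replication scored as increase in high-intensity nuclei.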

[24] = target: Peptidyl-prolyl cis-trans isomerase NIMA-interacting 1 (Homo sapiens) (UniProt Q13526); test: qHTS Validation Assay to Find Inhibitors of Pin1 (AID 504536; active = well fitted inhibition curve with a large enough effect in the polarisation, with a control signal flat, not every such curve was filed as active; the % refers to the polarisation;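 note: 0% = full Pin1 enzyme wells and -100% = no-enzyme wells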)
Summary of the method: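 Fluorescence polarization competition: compounds (titration) displace HiFluor-488-labeled Pin1-1b peptide from Pin1 (0.3 uM final) in pH 7.5 HEPES buffer with DTT, 10 min at room temperature; %Activity normalized to no-enzyme wells, curves fitted.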

[25] = target: Phosphoglycerate kinase, glycosomal (Trypanosoma brucei brucei) (UniProt P07378); test: qHTS Validation Assay to Find Inhibitors of Phosphoglycerate Kinase (AID 504547);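 note: control wells lack PGK and mark full inhibition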
Summary of the method: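 Substrate/PGK mix plus compound; reaction started with GAPDH (100nM final) to form 1,3-BPG; 60 min RT; Kinase-Glo Plus 10 min; luminescence. TEA 100mM pH 7.6, MgCl2 5mM, Tween-20 0.01%.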

[26] = target: phosphoglycerate mutase (Leishmania major) (UniProt Q4Q090); test: qHTS Validation Assay to Find Inhibitors of Phosphoglycerate Mutase (AID 504548); note: % is set by controls: 0 for no effect and ±100 for the full control effect
Summary of the method: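 Lm PGAM at 1.25 nM final with substrate in 100 mM TEA pH 7.6, 5 mM MgCl2, 0.01% Tween-20; 45 min at room temperature. Kinase-GloPlus added, 10 min, end-point luminescence read.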

[27] = target: Ubiquitin carboxyl-terminal hydrolase 1 (Homo sapiens) (UniProt O94782); test: Inhibitors of USP1/UAF1: Pilot qHTS (AID 504865);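 note: rhodamine fluorescence freed from ubiquitin-rhodamine substrate followed over time; top concentration of the series differs between compounds; % is set by controls: 0 for no effect and ±100 for the full control effect; nearly all actives have a fitted effect of over 35% in size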
Summary of the method: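 Kinetic fluorescence assay: 1nM USP1/UAF1, 15 min compound preincubation, then 150nM Ub-Rho; 480/540 nm.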

[28] = target: Voltage-gated inwardly rectifying potassium channel KCNH2 (Homo sapiens) (UniProt Q12809); test: qHTS Assay for Small Molecule Inhibitors of the Human hERG Channel Activity (AID 588834);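 note: potency is the fitted concentration of half-maximal effect; lower thallium flux fluorescence means stronger hERG block; nearly all actives have a fitted effect of over 50% in size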
Summary of the method: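 Measured: FluxOR fluorescence after thallium stimulation in U2OS cells transduced with hERG by baculovirus. Compounds pre-incubated around 10 min; medium Opti-MEM with 2% FCS. AC50 from Hill equation.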

Chain of Tumor susceptibility gene 101 protein (Homo sapiens) (Q99816 whole entry, looked up, the tested form may be a part): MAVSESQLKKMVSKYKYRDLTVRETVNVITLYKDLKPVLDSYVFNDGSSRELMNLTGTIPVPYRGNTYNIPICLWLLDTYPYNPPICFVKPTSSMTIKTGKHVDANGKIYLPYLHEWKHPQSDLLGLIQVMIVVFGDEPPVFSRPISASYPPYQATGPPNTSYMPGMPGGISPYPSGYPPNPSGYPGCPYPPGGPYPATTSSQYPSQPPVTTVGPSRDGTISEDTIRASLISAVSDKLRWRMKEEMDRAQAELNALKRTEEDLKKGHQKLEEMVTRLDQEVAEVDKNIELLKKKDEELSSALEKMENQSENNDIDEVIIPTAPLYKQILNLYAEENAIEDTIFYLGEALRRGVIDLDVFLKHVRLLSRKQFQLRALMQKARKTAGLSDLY
Chain of Beta-2 adrenergic receptor (Homo sapiens) (P07550 whole entry, looked up): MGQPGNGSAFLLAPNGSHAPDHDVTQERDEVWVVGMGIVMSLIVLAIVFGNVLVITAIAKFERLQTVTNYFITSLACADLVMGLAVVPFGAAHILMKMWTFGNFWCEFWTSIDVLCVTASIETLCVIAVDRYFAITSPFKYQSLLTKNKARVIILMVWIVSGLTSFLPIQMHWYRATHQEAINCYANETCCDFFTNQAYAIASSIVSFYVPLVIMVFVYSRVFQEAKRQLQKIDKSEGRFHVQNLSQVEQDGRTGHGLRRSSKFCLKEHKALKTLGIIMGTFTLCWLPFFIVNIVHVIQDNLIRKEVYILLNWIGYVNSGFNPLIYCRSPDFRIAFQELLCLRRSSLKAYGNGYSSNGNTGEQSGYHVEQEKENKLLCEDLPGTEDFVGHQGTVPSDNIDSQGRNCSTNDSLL
Chain of Voltage-gated inwardly rectifying potassium channel KCNH2 (Homo sapiens) (Q12809 whole entry, looked up): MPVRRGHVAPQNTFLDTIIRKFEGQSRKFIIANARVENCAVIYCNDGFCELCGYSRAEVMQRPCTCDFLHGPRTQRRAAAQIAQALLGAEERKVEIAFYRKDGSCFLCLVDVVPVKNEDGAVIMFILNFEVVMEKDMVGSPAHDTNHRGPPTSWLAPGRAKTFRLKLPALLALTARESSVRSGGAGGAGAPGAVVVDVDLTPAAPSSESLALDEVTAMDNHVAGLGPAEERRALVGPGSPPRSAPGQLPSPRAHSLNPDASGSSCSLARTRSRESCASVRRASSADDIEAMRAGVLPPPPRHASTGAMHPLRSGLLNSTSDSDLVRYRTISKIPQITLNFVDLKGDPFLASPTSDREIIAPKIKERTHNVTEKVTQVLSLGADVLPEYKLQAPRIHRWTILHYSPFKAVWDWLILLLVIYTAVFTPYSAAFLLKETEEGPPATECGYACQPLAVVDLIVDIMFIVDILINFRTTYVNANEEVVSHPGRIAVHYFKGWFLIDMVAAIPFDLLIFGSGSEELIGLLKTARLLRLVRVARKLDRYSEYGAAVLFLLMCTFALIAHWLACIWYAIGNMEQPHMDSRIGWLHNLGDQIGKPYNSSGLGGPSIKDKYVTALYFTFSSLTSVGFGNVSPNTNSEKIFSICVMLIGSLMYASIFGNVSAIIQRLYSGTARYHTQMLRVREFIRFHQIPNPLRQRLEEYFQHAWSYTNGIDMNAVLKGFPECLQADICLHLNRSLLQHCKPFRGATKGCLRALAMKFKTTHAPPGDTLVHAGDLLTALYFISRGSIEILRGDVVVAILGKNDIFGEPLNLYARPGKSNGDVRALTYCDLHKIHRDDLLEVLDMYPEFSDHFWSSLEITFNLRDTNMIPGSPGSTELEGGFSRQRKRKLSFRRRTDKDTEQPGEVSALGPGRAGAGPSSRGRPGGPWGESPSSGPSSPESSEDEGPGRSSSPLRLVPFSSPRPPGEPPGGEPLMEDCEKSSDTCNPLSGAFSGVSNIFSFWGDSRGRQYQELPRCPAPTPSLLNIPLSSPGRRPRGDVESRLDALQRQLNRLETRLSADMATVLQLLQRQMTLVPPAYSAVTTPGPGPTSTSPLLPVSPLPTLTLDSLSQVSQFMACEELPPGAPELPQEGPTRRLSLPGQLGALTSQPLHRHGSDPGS
Chain of Peptidyl-prolyl cis-trans isomerase NIMA-interacting 1 (Homo sapiens) (Q13526 whole entry, looked up): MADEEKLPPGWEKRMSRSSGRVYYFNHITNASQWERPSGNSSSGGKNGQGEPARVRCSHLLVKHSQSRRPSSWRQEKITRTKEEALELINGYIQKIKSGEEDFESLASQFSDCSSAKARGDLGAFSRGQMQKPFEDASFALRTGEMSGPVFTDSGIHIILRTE
Chain of M-phase phosphoprotein 8 (Homo sapiens) (Q99549 whole entry, looked up): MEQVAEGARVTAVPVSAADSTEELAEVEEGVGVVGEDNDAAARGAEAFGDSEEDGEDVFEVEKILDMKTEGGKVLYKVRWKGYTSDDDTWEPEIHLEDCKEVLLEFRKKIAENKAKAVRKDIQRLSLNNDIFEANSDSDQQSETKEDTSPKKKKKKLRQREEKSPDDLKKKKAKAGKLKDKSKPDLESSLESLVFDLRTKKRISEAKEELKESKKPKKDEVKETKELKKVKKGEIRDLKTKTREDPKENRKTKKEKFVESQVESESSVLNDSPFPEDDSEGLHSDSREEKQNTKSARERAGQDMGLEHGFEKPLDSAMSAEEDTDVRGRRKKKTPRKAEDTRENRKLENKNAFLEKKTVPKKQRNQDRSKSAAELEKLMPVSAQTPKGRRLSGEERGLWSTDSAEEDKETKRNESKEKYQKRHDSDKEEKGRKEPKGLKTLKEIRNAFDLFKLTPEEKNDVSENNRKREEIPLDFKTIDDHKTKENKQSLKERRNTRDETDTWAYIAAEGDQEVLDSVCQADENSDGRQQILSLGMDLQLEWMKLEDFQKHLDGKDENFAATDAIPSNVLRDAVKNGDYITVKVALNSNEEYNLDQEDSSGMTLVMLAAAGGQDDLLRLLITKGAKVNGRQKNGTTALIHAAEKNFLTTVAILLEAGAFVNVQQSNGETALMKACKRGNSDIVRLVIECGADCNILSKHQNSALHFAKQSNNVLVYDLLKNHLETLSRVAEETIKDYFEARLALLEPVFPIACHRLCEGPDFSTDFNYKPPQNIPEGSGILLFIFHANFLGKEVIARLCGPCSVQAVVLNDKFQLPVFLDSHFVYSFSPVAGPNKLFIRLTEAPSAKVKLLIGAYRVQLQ
Chain of Ubiquitin carboxyl-terminal hydrolase 1 (Homo sapiens) (O94782 whole entry, looked up): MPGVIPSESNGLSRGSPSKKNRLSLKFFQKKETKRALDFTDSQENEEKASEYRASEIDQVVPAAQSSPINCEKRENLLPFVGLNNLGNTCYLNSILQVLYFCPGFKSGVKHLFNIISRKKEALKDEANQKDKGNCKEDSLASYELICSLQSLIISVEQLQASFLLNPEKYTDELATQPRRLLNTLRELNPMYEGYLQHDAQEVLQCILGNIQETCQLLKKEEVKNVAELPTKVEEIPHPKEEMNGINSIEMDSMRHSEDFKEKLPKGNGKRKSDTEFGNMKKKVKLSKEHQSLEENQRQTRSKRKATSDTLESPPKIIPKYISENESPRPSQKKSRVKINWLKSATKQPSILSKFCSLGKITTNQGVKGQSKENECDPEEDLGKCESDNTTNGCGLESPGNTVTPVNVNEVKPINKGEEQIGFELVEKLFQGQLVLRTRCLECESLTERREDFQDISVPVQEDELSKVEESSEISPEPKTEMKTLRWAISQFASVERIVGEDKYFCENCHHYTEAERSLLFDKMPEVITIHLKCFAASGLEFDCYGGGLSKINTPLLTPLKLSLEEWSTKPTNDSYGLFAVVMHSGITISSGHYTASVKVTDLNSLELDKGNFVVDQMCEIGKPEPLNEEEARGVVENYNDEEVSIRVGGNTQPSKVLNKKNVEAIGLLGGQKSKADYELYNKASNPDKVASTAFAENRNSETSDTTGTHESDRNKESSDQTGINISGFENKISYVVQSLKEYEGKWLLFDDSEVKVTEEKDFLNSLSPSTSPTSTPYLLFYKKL
Chain of Thioredoxin reductase 1, cytoplasmic (Rattus norvegicus) (O89049 whole entry, looked up): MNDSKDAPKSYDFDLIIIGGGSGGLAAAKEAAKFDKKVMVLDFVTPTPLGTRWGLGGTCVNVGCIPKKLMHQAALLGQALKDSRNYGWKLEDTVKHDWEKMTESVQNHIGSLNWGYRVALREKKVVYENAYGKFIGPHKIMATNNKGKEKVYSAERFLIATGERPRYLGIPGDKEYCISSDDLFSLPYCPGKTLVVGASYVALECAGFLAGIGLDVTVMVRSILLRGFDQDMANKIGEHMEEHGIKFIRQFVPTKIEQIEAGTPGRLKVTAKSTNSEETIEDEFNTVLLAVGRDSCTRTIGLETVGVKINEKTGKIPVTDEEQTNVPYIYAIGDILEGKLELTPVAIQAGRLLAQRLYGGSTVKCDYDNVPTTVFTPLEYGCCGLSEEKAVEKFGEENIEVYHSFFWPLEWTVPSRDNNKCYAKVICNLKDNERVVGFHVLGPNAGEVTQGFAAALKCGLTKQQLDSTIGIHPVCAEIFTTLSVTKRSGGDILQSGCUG
Chain of phosphoglycerate mutase (Leishmania major) (Q4Q090 1-553): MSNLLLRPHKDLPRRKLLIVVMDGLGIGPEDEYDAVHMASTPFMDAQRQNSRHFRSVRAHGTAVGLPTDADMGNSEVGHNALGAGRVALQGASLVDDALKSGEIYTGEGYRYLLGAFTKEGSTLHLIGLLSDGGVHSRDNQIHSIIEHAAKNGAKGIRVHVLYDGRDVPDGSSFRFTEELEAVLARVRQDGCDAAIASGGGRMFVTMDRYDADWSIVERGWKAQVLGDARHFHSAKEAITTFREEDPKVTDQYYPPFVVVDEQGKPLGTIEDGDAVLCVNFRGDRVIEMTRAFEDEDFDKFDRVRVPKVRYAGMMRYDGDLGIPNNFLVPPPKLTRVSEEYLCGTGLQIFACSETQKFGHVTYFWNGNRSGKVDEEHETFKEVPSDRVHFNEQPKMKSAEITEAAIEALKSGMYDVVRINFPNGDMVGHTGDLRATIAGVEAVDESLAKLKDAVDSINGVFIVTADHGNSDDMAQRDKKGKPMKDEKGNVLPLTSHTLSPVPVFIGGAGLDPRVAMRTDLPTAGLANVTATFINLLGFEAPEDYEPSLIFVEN

Oc1cc2c(c(Cl)c1O)CCNCC2c1ccccc1 (centres undefined)
inactive: outcome [1] | Potency [2] | Potency [3] | outcome [4] | outcome [5] | Potency [6] | Potency [7] | Potency [8] | outcome [9] | outcome [10] | outcome [11] | Potency [12] | Potency [13] | outcome [14] | outcome [15] | outcome [16] | Potency [17] | Potency [18] | activation [19] 2.25% | outcome [20] | outcome [21] | outcome [22] | outcome [23] | Potency [24] | Potency [25] | outcome [26] | Potency [27]
-3.92%: viability change [20]
active: Potency [28] 2820 nM
